Sampled rows, rich in hits. Any-hit rate of the full collection: about 12%.
Pf growth 96h = inhibits malaria parasite growth, 96 h | P. falciparum luciferase reporter growth, 96 h | Potency, µM (highest dose often 28.7 µM), without a hit: top-dose activity change, negative = inhibition, most hits filed as inhibitors | 320,000 compounds, 6.9% hits | AID 504834; further: on the % scale 0 is the no-effect control and ±100 the full control effect
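Luminescence readout: decreased luciferase signal marks inhibited growth of reporter-expressing P. falciparum in infected red cells (2% hematocrit, 0.05% parasitemia final), exposed to compound two generations (96 h, 37 C, 5% CO2).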
Pf growth 48h = P. falciparum growth inhibition at 48 hours (one generation); AID 504832; 310,000 compounds, 5.9% hits; Potency, µM (titrated, usually from 28.7 µM), inactives show at the top dose activity change, negative = inhibition, most hits filed as inhibitors; P. falciparum luciferase growth in erythrocytes, 48 h; further: on the % scale 0 is the no-effect control and ±100 the full control effect
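Compounds are pin-transferred into medium, infected erythrocytes (2% hematocrit, 0.1% parasitemia final) are added, and plates sit one parasite generation at 37 C in 5% CO2. Detection reagent is then added and luminescence measured.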
NS1 inh = blocks influenza NS1 protein function; Potency, µM (titrated, usually from 46.1 µM), for inactives: top-dose activity, positive = more growth; 270,000 compounds, 0.4% hits; AID 2326; calls by dose curve; further: actives are rising curves; nearly all actives have a fitted effect of over 50% in size
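In this qHTS, NS1 from influenza A is expressed in budding yeast, where it slows growth. Cells are switched from glucose to 2% galactose medium (pH 6.0, -URA), treated with compound, and growth recovery is read at OD600.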
AMA1-RON2 inh = disrupts binding of P. falciparum AMA1 to RON2 | AlphaScreen AMA1-biotinylated RON2 peptide binding | 360,000 compounds, 0.2% hits | Potency, µM (titrated, usually from 58.2 µM), without a hit: at the highest dose activity change, negative = inhibition, most hits filed as inhibitors;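 further: 0% = vehicle wells and -100% = peptide control; nearly all actives have a fitted effect of over 45% in size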
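AMA1 (3D7) with his tag at 25 nM final met compounds first, then biotinylated RON2 peptide at 25 nM; detection used donor plus acceptor beads, 10 µg/mL apiece, read by AlphaScreen after 30 min at room temperature.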
SARS PLP yeast = blocks SARS-CoV papain-like protease in a yeast assay | S. cerevisiae expressing SARS-CoV PLpro, growth rescue | Potency, µM (series often up to 32.9 µM), without a hit: at the top dose activity, positive = growth rescue, actives largely listed as activators | 330,000 compounds, 0.19% hits | AID 485353; calls by dose curve; further: 0% is about no effect; nearly all actives have a fitted effect of over 55% in size
HCV inh = inhibitors of hepatitis C virus infection; Huh7.5.1 HCVcc-Cre infection, luciferase reporter, 44 h; Potency, µM (doses to about 41.8 µM), for inactives: at the highest dose activity change, negative = inhibition, usual class: inhibitors; 340,000 compounds, 3.4% hits; AID 651820; further: on the % scale 0 is the no-effect control and ±100 the full control effect
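HCVcc-Cre virus at an moi near 0.5 was added right after compound to cells cultured 4 h from seeding (1,000 cells/well). Luciferase activity was determined 44 h later, 15 min after substrate addition at RT.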
* hit, by the source's call; ? = inconclusive; · = not tested or not shown; [ ] = dose if it differs, or a comment. Unless noted, the call rests on the fitted dose curve; in most records, active means well fitted curve in the direction sought with a large enough effect; inconclusive means small, poorly fitted or top-dose-only effect, or another doubt; inactive means no such curve, though single readings can be large; an effect the other way counts as inactive or inconclusive. Potency means the concentration at half of the fitted maximal effect.

SMILES | Pf growth 96h | Pf growth 48h | NS1 inh | AMA1-RON2 inh | SARS PLP yeast | HCV inh
CCCc1cc(=O)n2[nH]c(C)nc2n1 | · | 15% | -3% | 21% | 1% | -8%
CC[C@H]1OC(=O)[C@H](C)[C@@H](O[C@H]2C[C@@](C)(OC)[C@@H](O)[C@H](C)O2)[C@H](C)[C@@H](O[C@@H]2O[C@H](C)C[C@H](N(C)C)[C@H]2O)[C@](C)(O)C[C@@H](C)CN(C)[C@H](C)[C@@H](O)[C@]1(C)O | 0.13µM* | 13µM* | · | 0% | · | ?
CCN(CC)C(=O)c1ccc(S(=O)(=O)N2CCC(c3nc4ccccc4s3)CC2)cc1 | ? | ? | 11% | -2% | 29% | 2.5µM*
O=C(O)c1ccc([N+]2=Cn3c(nc4ccccc43)C2)cc1 | · | · | 0% | · | · | ·
COc1ccc(NC(=O)CSc2ncc(-c3ccc(F)cc3)n2Cc2ccco2)cc1 | 12µM* | 15µM* | 6% | ? | -3% | ?
CCOc1ccc(C(C(=O)NCC2CCCO2)N(C(=O)c2snc(C(N)=O)c2N)c2cccc(F)c2)cc1 (stereo unspecified) | 28% | 13µM* | 18% | -8% | -3% | -25%
Cc1cc(N2CCN(S(=O)(=O)c3ccc(Cl)cc3)CC2)c2ccccc2n1 | · | · | -13% | -19% | 5% | 11µM*
COc1ccc(Cn2nnc3c(=O)[nH]c(C4CCCN(C(=O)c5ccccc5)C4)nc32)cc1 (stereo unspecified) | 12µM* | ? | -9% | -2% | 1% | ?
Cc1ccc(S(=O)(=O)n2nc(OC(=O)c3ccccc3F)cc2N)cc1 | 12µM* | 10% | 0% | 19% | 0% | 17%
CC(C)C(=O)NC(c1ccco1)c1ccc2cccnc2c1O (stereo unspecified) | 28% | 2.1µM* | -61% | 20µM* | ? | 4µM*
CCOc1ccccc1OCC(=O)Nc1ccc(OC)c(S(=O)(=O)N2CCCCC2)c1 | 12µM* | ? | · | 8% | -4% | ?
COc1ccc(CC(=O)Oc2ccc(Cl)cc2Br)cc1S(=O)(=O)N1CCOCC1 | 2% | 0% | · | -3% | -4% | 22%
c1coc(C2=NC(c3ccco3)C(c3ccco3)N2)c1 (stereo unspecified) | · | · | · | -4% | · | 4%
CCOC(=O)N1CCC(N(CCN(C)C)C(=S)Nc2ccc(Oc3ccccc3)cc2)CC1 | -84% | -10% | · | 15% | 0% | 11µM*
COc1ccc(OC)c2sc(NC(=O)c3ccc(Cl)s3)nc12 | 50% | · | 7% | 26% | 3% | 8%
CS(=O)CCC(NS(=O)(=O)c1ccccc1)C(=O)O (stereo unspecified) | 9.3µM* | ? | -1% | 3% | 9% | -18%
CCn1c(C(=O)OC)cc2c1ccn2-c1ccc(F)cc1 | · | 11% | -54% | -23% | -37% | 4.5µM*
c1ccc(-c2cc3c(N4CCCC4)ncnc3s2)cc1 | -5% | 23% | · | -16% | 1% | 10µM*
COc1ccc(N2CC(C(=O)N/N=C/c3cc([N+](=O)[O-])ccc3O)CC2=O)cc1 (stereo unspecified) | 0% | ? | · | 33% | 5% | -3%
Cc1ccc(S(=O)(=O)CC(=O)Nc2cccc(C)n2)cc1 | ? | 25% | 6% | -2% | -2% | 9%
Cc1onc(-c2ccccc2Cl)c1C(=O)OCC(=O)N1CCCc2ccccc21 | ? | 9.3µM* | -11% | 1% | -6% | ?
O=c1[nH]c(C2CCN(S(=O)(=O)c3cccc([N+](=O)[O-])c3)CC2)nc2c1nnn2Cc1ccccc1 | 43% | 8.3µM* | 8% | -16% | -1% | 7%
COCCNC(=O)C1(C)CCCN(C(=O)c2ccc(F)c(Cl)c2)C1 (stereo unspecified) | · | · | · | 5% | · | ·
CC(C)(C)C(=O)NCc1ccc(C(=O)CSc2nnc(-c3ccncc3)n2C2CC2)s1 | -26% | ? | · | -4% | 1% | -9%
Cc1ccc(Cn2nnnc2CN2CCC(O)(c3ccc(F)cc3)CC2)cc1 | 36% | 13µM* | -16% | 2% | -4% | -21%
SMILES | Pf growth 96h | Pf growth 48h | NS1 inh | AMA1-RON2 inh | SARS PLP yeast | HCV inh
CC(=O)N=c1c(C#N)cc2c(=O)n3ccccc3nc2n1Cc1ccccc1 | 8.3µM* | ? | 9% | 16% | -12% | ?
O=C(NCc1cccs1)C(=O)NCC(c1ccco1)N1CCN(c2ccc(F)cc2)CC1 (stereo unspecified) | ? | ? | · | ? | -4% | 22µM*
COc1cccc(Cn2ncc3c4sc(Br)cc4n(C)c3c2=O)c1 | 14% | ? | · | · | 1% | ·
O=C(NCc1ccco1)c1cc2cc(Br)ccc2o1 | ? | 16% | -29% | -1% | -17% | -12%
CCOC(=O)c1sc(NC(=O)Nc2ccc(Cl)cc2)cc1C | ? | 4.1µM* | -32% | -6% | -31% | ?
Cc1ccc(NC(=O)c2nc[nH]c2C(=O)NCCCCNC(=O)c2[nH]cnc2C(=O)Nc2ccc(C)cc2)cc1 | · | · | · | 48% | 3% | 20%
CN(C)C(=S)Oc1ccccc1C1(C)OCCO1 | · | · | · | 4% | · | ·
Nc1c(S(=O)(=O)c2cc(Cl)ccc2Cl)c2nc3ccccc3nc2n1CCN1CCOCC1 | · | 13µM* | 26% | 3% | -9% | ?
CC(C)Cc1nnc(NC(=O)CN2C(=O)NC3(CC(C)CC(C)(C)C3)C2=O)s1 (stereo unspecified) | 17µM* | ? | · | 16% | 1% | 4%
CCN1CCN(S(=O)(=O)c2ccc(OC)c(NC(=O)c3ccccc3F)c2)CC1 | 7.4µM* | -14% | · | 1% | 0% | 7%
CN(N=O)c1ccc(/C=C\c2ccnc3ccccc23)cc1 | · | · | -11% | · | · | ·
COc1ccc(NC(=O)c2ccc(S(=O)(=O)N3CCOCC3)cc2)c(OC)c1 | 4.7µM* | -4% | -13% | 1% | 7% | 1%
COc1ccccc1C(=O)NNC(=O)c1ccc(NS(=O)(=O)c2cccs2)cc1 | 9% | 36% | -8% | 27% | -2% | 21%
NC(=O)c1ccc(/C=N/O)[n+](Cc2ccccc2)c1 | 58% | 0% | 17% | 5% | -3% | 12%
Cc1ccccc1OCC(=O)Nc1ccc2[nH]ncc2c1 | 12µM* | 23% | -26% | -14% | -4% | -16%
Cc1cc(O)c(CN2CCN(S(=O)(=O)c3cccs3)CC2)cc1C(C)C | 4.1µM* | 1.7µM* | · | -2% | -3% | ?

Bioassay records from PubChem BioAssay.
